# Values joined by “and” are separate entries in the source; they are usually repeats but may differ in a detail not shown here. Equal entries are not always repeated. Compounds without any hit were thinned out: in the full panel of roughly 83,000, 20% have a hit.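 In brief: 96-well plates, 48 h treatment, single concentration, percent growth endpoint.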 Active and inactive are the calls of the source. Rule for the calls: active = growth percent below 10; inactive = the rest.
# Tested on: MDA-MB-468 breast
# Experiment: NCI-60 one-dose screen, 48 h (100 = growth as untreated, 0 = no growth, -100 = all killed)
# Conditions: 10 µM unless noted
row,SMILES,growth
1,Cc1ccc(C(=O)CSc2nc3ccccc3c(=O)n2C)cc1,82.6% (inactive)
2,CCOC(=O)CSc1nc(-c2cc(OC)ccc2OC)cc(-c2ccc(OC)cc2)c1C#N,92.7% (inactive)
3,COc1cccc(/C=C2\Oc3cc(OCCCN4CCCC4)ccc3C2=O)c1,69.4% (inactive)
4,O=C(Nc1ccccc1O)c1ccc(NS(=O)(=O)c2cccc3cccnc23)cc1,49.8% (inactive)
5,CC(=NCc1ccccc1)c1ccc(O)cc1O,118% (inactive)
6,COC(=O)c1ccc2oc(NC(=O)c3ccc(Nc4ccc([N+](=O)[O-])cc4C)c([N+](=O)[O-])c3)nc2c1,102% (inactive)
7,COc1cc(N2CCC(N(C)C)CC2)ccc1Nc1ncc(Cl)c(Nc2ccccc2P(C)(C)=O)n1,-38.3% (active)
8,NC(=O)c1ccc2c(c1)OCO2,88.9% (inactive)
9,CSc1nnc(-c2cc3c([nH]c4ccccc43)c(-c3cccc(O)c3)n2)n1-c1ccccc1,33.4% (inactive)
10,NCCCN(CCCN)CCCNCc1c2ccccc2c(CNCCCN(CCCN)CCCN)c2ccccc12,83.4% (inactive)
11,Nc1nc(Nc2ccccc2)n[nH]1,120% (inactive)
12,Nc1nc(N)c2nc(CNc3ccc(C(=O)NC(CCC(=O)O)C(=O)O)cc3)cnc2n1 (stereo unspecified),13.1% (inactive) and 12% (inactive)
13,O=C(c1ccc(F)cc1)C1CCN(CCn2c(=O)[nH]c3ccccc3c2=O)CC1,104% (inactive)
14,NC(=O)OCCn1cc(-c2nc(-c3c[nH]c4ncccc34)cs2)c2ccccc21,12.4% (inactive)
15,COc1cc(/C=C2\CCCC3=C2NC(N)=NC3c2cc(OC)c(OC)c(OC)c2)cc(OC)c1OC (stereo unspecified),-70.9% (active)
16,C=C1C(=O)O[C@H]2[C@H]1CC/C(COC(=O)/C=C/c1c[nH]c3ccccc13)=C\CC[C@@]1(C)O[C@@H]21,-78.1% (active)
17,CCOc1ccc(NC2=C(Cl)C(=O)c3ccccc3C2=O)cc1,64.9% (inactive)
18,C1C[S+]2CC[S+]1CC2,101% (inactive)
19,COc1cc(-c2ccc3c(c2)NC(=O)/C3=C\c2ccc[nH]2)ccc1O,16.6% (inactive)
20,CC1(C)CC[C@]2(CO)CC[C@]3(C)[C@H](CC[C@@H]4[C@@]5(C)CCCNC(C)(C)[C@@H]5CC[C@]43C)[C@H]2[C@H]1O,71.3% (inactive)
21,COc1cc2c(cc1OC)[C@H](C(=O)O)[C@@H](c1ccc(OC(C)C)c(OC)c1)N(C)C2=O,105% (inactive)
22,COc1ccc(Nc2cc(C)nc(NCc3ccccc3)n2)cc1,49.9% (inactive)
23,c1ccc(-c2nnc(-c3ccccn3)s2)nc1,23.5% (inactive)
24,COc1ccc(C(=O)/C=C/c2cccnc2Nc2cc(OC)c(OC)c(OC)c2)cc1,9.95% (active)
25,COc1cc2c(Nc3ccc(S(N)(=O)=O)cc3)ncnc2c(OC)c1OC,84% (inactive)
26,Cc1[nH]c(C(=O)Nc2ccc(C(N)=O)cc2NC(C)C)c(Cl)c1Cl,83.7% (inactive)

# Source: PubChem BioAssay (NCI)
